In PubChem BioAssay:
The source made the active and inactive calls.

How the values were obtained:
[1] = binders of probe aFSTL3 on microarray, primary screen, stem cell growth factor project, biochemical, small-molecule microarray, fluorescence 635/667 (AID 1064); settings: higher = more signal;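 note: measures binding of the biotinylated anti-FSTL3 antibody to printed compounds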
[2] = binders from COS7 lysate, DM2A8 probe, primary screen, torsin A project, cell lysate, small-molecule microarray, fluorescence 635/667 (AID 1065); settings: higher = more signal, COS7 lysate expressing mutant human TOR1A
[3] = binders of probe aFGF2 on microarray, primary screen, stem cell growth factor project, biochemical, small-molecule microarray, fluorescence 635/667 (AID 1067); settings: higher = more signal;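 note: measures binding of biotinylated aFGF2 protein to printed compounds on slides; z-score merges feature fluorescence and signal-to-noise across triplicate slides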
[4] = binders of probe aFGF10 on microarray, primary screen, stem cell growth factor project, biochemical, small-molecule microarray, fluorescence 635/667 (AID 1071); settings: higher = more signal;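 note: score merges 667 nm spot intensity and signal to noise from triplicate slides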
[5] = target: Neurogenic locus notch homolog protein 2 (Homo sapiens) (UniProt Q04721); assay: Notch2 binders on small-molecule microarrays, primary screen, biochemical, small-molecule microarray, 635 nm fluorescence, stem cell growth factors (AID 1073); settings: Notch2 binding, higher = more signal
[6] = target: Pro-neuregulin-1, membrane-bound isoform (Homo sapiens) (UniProt Q02297); assay: NRG1 binders on small-molecule microarrays, primary screen, psychiatric disease protein project, biochemical, small-molecule microarray, fluorescence 635/667 (AID 1075); settings: NRG1 binding, 635 nm fluorescence, higher = more signal;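 note: score combines 667 nm spot fluorescence with signal to noise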
[7] = tested on: Neuregulin-1 EGF-like domain; assay: binders of neuregulin-1 EGF-like domain, primary screen, biochemical, small-molecule microarray, 635 nm fluorescence (AID 1081); settings: small-molecule microarray binding, higher = more signal;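 note: binding of the protein to compounds printed on small-molecule microarray slides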
[8] = FRG1 promoter luciferase signal modulators, primary screen, FRG1 inhibition for FSHD, cell-based, C2C12 myotubes, firefly/Renilla luciferase, luminescence (AID 1084); settings: higher = more signal, called active from +8 up or from −8 down
[9] = binders of probe aFST on microarray, primary screen, stem cell growth factor project, biochemical, small-molecule microarray, fluorescence 635/667 (AID 1086); settings: higher = more signal;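 note: score merges 667 nm fluorescence with signal-to-noise of each printed compound spot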
[10] = binders of probe aHhip on microarray, primary screen, stem cell growth factor project, biochemical, small-molecule microarray, fluorescence 635/667 (AID 1087); settings: higher = more signal;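 note: score merges spot fluorescence at 667nm with spot signal to noise ratio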

Chain of Neurogenic locus notch homolog protein 2 (Homo sapiens) (Q04721 whole entry, looked up, canonical isoform): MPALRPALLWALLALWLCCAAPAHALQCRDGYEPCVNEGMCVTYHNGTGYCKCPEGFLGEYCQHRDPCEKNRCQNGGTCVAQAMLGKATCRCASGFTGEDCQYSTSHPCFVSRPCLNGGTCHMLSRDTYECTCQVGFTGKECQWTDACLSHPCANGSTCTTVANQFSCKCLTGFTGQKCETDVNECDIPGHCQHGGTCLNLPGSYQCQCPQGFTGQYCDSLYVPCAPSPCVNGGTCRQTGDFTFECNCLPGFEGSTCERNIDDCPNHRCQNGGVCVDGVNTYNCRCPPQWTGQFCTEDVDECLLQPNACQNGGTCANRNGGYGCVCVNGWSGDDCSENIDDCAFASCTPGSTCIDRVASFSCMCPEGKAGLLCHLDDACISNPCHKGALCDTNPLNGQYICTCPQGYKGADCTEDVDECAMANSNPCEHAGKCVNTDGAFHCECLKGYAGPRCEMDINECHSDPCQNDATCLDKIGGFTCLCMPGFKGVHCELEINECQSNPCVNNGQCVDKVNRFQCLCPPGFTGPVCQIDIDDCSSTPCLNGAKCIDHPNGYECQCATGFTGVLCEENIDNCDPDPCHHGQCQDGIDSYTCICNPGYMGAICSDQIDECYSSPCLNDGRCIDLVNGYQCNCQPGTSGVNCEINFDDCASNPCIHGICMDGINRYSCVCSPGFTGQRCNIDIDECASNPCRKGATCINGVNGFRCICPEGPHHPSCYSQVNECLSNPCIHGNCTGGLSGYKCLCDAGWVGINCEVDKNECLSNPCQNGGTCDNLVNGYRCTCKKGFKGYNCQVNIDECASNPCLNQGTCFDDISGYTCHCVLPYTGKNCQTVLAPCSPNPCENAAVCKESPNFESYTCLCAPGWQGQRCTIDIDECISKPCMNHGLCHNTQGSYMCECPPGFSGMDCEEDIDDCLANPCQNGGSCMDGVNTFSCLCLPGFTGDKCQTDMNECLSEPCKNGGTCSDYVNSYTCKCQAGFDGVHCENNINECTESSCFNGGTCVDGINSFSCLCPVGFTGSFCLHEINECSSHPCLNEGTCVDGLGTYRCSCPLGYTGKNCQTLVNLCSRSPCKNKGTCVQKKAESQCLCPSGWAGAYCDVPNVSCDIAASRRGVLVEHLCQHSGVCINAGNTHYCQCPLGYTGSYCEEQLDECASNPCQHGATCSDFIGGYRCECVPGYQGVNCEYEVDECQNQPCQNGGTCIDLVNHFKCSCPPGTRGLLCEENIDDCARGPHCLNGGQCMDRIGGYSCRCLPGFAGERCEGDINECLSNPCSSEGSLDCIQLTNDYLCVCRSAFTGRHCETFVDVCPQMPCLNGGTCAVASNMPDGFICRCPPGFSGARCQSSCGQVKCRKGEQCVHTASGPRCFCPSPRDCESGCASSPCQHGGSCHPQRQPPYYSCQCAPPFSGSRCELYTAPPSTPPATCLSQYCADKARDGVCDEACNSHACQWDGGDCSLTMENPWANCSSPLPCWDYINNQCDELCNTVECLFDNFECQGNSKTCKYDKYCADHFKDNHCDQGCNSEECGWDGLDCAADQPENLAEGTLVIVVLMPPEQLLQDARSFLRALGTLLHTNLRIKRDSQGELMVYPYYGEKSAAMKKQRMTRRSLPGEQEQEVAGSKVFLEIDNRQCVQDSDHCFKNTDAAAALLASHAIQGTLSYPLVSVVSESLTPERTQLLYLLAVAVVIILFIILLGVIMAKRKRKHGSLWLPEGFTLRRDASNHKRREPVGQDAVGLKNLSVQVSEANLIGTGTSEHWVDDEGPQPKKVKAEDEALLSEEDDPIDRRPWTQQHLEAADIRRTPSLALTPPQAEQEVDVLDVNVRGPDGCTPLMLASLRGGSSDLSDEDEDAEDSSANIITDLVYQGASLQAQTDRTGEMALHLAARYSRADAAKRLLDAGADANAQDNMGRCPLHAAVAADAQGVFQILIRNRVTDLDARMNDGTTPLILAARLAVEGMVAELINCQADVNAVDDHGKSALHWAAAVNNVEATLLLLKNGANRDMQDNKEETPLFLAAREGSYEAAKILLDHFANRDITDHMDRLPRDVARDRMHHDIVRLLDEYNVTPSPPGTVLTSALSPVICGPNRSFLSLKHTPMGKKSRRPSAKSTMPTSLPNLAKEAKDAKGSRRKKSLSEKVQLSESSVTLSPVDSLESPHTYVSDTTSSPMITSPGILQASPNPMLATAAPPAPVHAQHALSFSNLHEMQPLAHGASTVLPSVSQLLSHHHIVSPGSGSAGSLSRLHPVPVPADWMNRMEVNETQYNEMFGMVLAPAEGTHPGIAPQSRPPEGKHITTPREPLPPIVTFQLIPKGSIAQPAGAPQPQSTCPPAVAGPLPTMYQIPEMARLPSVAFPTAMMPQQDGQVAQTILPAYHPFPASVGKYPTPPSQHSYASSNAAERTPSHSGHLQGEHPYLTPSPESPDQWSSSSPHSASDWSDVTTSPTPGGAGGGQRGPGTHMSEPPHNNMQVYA
Chain of Pro-neuregulin-1, membrane-bound isoform (Homo sapiens) (Q02297 whole entry, looked up, the tested form may be a part, canonical isoform): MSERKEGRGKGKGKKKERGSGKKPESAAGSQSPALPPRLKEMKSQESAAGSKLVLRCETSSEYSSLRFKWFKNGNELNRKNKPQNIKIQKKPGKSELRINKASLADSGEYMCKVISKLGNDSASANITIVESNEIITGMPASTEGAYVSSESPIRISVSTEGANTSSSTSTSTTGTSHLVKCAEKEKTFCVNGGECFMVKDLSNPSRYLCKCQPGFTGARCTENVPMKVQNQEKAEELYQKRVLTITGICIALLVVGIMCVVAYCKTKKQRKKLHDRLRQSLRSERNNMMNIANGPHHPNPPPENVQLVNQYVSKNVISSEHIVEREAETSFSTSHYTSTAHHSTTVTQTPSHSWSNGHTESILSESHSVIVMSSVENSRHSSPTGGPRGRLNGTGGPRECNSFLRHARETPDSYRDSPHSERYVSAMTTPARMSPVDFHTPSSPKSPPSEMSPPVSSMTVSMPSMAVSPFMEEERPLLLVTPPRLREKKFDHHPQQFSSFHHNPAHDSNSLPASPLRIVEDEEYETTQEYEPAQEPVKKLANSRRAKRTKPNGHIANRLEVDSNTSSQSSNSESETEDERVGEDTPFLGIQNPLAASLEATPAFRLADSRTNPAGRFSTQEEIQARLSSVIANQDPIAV

SMILES	composite z-score [1]	composite z-score [2]	composite z-score [3]	composite z-score [4]	composite z-score [5]	composite z-score [6]	composite z-score [7]	z-score [8]	composite z-score [9]	composite z-score [10]
O=C1C[C@]2(c3ccc([N+](=O)[O-])cc3)C(=O)N(C3CC3)c3cc(CO)ccc3[C@H]2N1C1CCCCC1	-0.351	-0.124	-0.164	0.097	-0.0343	-0.123	-0.0608	0.413 (inactive)	-0.0927	-0.236
O=C1C2C=CC(C(O)c3ccc([N+](=O)[O-])cc3)N(Nc3ccccc3F)C2C(=O)N1c1ccccc1 (stereo not given)	0.484	0.173	-0.0172	0.438	1.12	1.6	1.29	-0.101 (inactive)	0.883	-0.163
COc1cc(OC)c(C(O)C2C=CC3C(=O)N(c4ccccc4)C(=O)C3N2Nc2ccc(C(C)C)cc2)cc1Br (stereo not given)	0.108	-0.0919	0.0559	0.774	1.44	1.4	1.28	-2.19 (inactive)	1.2	-0.0994
O=C(O)[C@H](Cc1ccccc1)n1cc(C2(O)CCCCC2)nn1	-0.44	0.444	-0.103	0.262	-0.0666	0.0741	0.993	1.64 (inactive)	0.163	-0.0645
O=C(NC1CC1)[C@@H]1c2ccccc2C(=O)N(Cc2ccc(OC(F)(F)F)cc2)[C@H]1c1ccc(CO)cc1	0.0273	0.314	-0.0418	-0.0789	0.354	1.38	0.793	-0.859 (inactive)	0.0427	-0.0994
NC(=O)N1C(=O)C2C(C1=O)C1C=C(CCCO)C2C(c2ccc(CN3CCCC3)cc2)N1Cc1sc2ccccc2c1Cl (stereo not given)	-0.161	0.224	-0.0867	0.0718	0.0517	0.0965	0.834	-0.824 (inactive)	-0.835	-0.323
COC(=O)[C@@]1(Cc2ccccc2)[C@H]2c3cc(C(=O)N(C)C)n(CCSC(=N)N)c3C[C@H]2CN1C(=O)c1ccccc1	-0.0908	-0.512	0.243	-0.248	-0.175	1.28	1.04	0.453 (inactive)	0.319	0.0401
O=C1N(CCS(=O)(=O)c2ccccc2)c2ccccc2C[C@]12N=C(c1ccc(OCCCO)cc1)O[C@@H]2c1ccccc1	0.227	0.335	0.0605	-0.122	1.15	0.333	1.23	-0.253 (inactive)	0.734	0.0053
O=C(NC1CC1)[C@@H]1c2ccccc2C(=O)N(Cc2cc(C(F)(F)F)cc(C(F)(F)F)c2)[C@H]1c1ccc(CO)cc1	-0.758	0.332	-0.223	0.0757	-0.134	1.4	1.36	0.102 (inactive)	-0.131	-0.863
Cc1ccccc1C(O)C1C=CC2C(=O)N(c3ccccc3)C(=O)C2N1Nc1ccccc1 (stereo not given)	0.457	0.573	0.133	1.15	1.61	2.18	1.31	-1.78 (inactive)	1.06	0.0741
COc1ccc([Si](C)(C)[C@@H]2[C@@H](CC(=O)N3CCC[C@H]3CO)O[C@]3(C(=O)N(Cc4cccc(N5CCCCC5=O)c4)c4ccccc43)[C@H]2C)cc1	-0.398	0.887	-0.116	0.411	0.0236	1.07	1.07	-0.0792 (inactive)	-0.015	-0.0296
C=C(CCCC)/C(=C/C[C@H](OC(=O)c1ccncc1)c1ccc(OCCO)cc1)c1cnc2ccccc2c1	0.102	1.23	-0.121	0.322	1.12	1.33	1.23	-0.791 (inactive)	0.402	-0.124
C=C(COC)/C(=C/C[C@H](OC(C)=O)c1ccccc1OCCO)c1cc(C(=O)OC)ccc1OC	-0.398	0.275	-0.0948	1.05	-0.738	0.727	1.28	0.181 (inactive)	0.318	-0.0003
CCCC[C@H]1C[C@@H]1[C@@H]1N(C(C)=O)[C@H](c2cccc(OC)c2)CC12CC2	0.116	-0.303	-0.0235	0.186	0.798	-0.106	-0.175	1.8 (inactive)	0.657	-0.0645
COc1ccc([Si](C)(C)[C@@H]2[C@@H](CC(=O)N(CCO)Cc3ccccc3)O[C@]3(C(=O)N(Cc4ccc(I)cc4)c4ccccc43)[C@H]2C)cc1	0.44	1.2	-0.0403	0.0554	0.512	0.136	0.83	-2.04 (inactive)	0.621	1
COCCCNC(=O)[C@@]1(CCC(=O)OC(C)(C)C)COC(c2ccc(OCCCO)cc2)=N1	-0.0885	0.355	-0.0659	0.611	0.844	1.63	1.21	-0.604 (inactive)	0.579	-0.12

SMILES	composite z-score [1]	composite z-score [2]	composite z-score [3]	composite z-score [4]	composite z-score [5]	composite z-score [6]	composite z-score [7]	z-score [8]	composite z-score [9]	composite z-score [10]
NC(=O)N1C(=O)C2C(C1=O)C1C=C(CCCO)C2C(C2CC2)N1Cc1sc2ccccc2c1Cl (stereo not given)	-0.4	1.09	0.0397	1.27	0.481	1.45	1.21	0.906 (inactive)	0.115	-0.134
C=CC[C@@]1(C(=O)N(C)C)N=C(c2ccc(OCCCO)cc2)O[C@@H]1c1ccccc1CN=[N+]=[N-]	0.151	0.448	-0.0004	1.01	1.61	1.68	1.17	-2.64 (inactive)	1.18	0.0373
COc1ccc(C(=O)Nc2cccc(CN3C(=O)[C@@]4(O[C@@H](CC(=O)N5CCC[C@H]5CO)[C@H]([Si](C)(C)c5ccc(OC)cc5)[C@H]4C)c4ccccc43)c2)cc1	-0.226	0.484	-0.0625	0.0314	0.518	1.39	1.13	-3.85 (inactive)	-0.0084	-0.261
CN(C)C(=O)[C@]1(Cc2ccccc2)N=C(c2ccc(OCCCO)cc2)O[C@@H]1c1ccccc1CN=[N+]=[N-]	-0.106	1.31	-0.0465	1.18	1.62	1.33	1.22	-0.783 (inactive)	0.879	-0.126
CCCN1C(=O)[C@]2(CCC(=O)OC(C)(C)C)N=C(c3ccc(OCCCO)cc3)O[C@@H]2c2ccccc21	0.678	1.24	-0.0136	0.152	0.399	0.421	1.07	0.177 (inactive)	0.0678	-0.0645
COC(=O)[C@@]1(Cc2ccccc2)[C@H]2c3cc(C(=O)N4CCCC4)n(Cc4ccc(OC)c(OC)c4)c3C[C@H]2CN1C(=O)c1ccccc1	0.439	0.411	0.141	0.605	1.77	2.16	1.4	0.626 (inactive)	1.88	0.857
O=C(NC1CC1)[C@@H]1c2ccccc2C(=O)N(CC23CC4CC(CC(C4)C2)C3)[C@H]1c1ccc(CO)cc1	-0.314	0.179	0.0319	0.581	1.44	0.264	1.29	-3.56 (inactive)	0.556	-0.0645
COC(=O)[C@@]1(Cc2ccc(OC)cc2)[C@H]2c3cc(C(=O)N4CCCC4)n(CCn4cc([N+](=O)[O-])nc4C)c3C[C@H]2CN1C(=O)c1ccccc1	2.45	2	0.861	1.25	1.5	1.58	1.31	2.02 (inactive)	2.71	3.56
COCCOC(=O)N1C(=O)[C@@]2(c3cc(C#CCC(C(=O)OC)C(=O)OC)ccc31)[C@H](C(N)=O)[C@H]1C(=O)O[C@H](c3ccccc3)[C@H](c3ccccc3)N1[C@@H]2c1ccc(O)cc1	-0.291	0.79	0.015	1.2	1.57	1.6	1.23	3.78 (inactive)	0.838	0.0768
COCCOC(=O)N1C(=O)[C@@]2(c3cc(C#CCC(C(=O)OC)C(=O)OC)ccc31)[C@H](c1ccc(O)cc1)N1[C@H](c3ccccc3)[C@H](c3ccccc3)OC(=O)[C@H]1[C@@H]2C(=O)Nc1nc2ccccc2s1	-0.0882	1.39	0.0001	0.785	1.27	1.12	1.27	0.909 (inactive)	0.606	0.382
O=C1O[C@@H](c2ccccc2)[C@@H](c2ccccc2)N2[C@@H](c3ccc(OCCO)cc3)[C@]3(C(=O)Nc4ccc(C#CC5(O)CCCCCC5)cc43)[C@@H](C(=O)Nc3nc4ccccc4s3)[C@H]12	-0.017	1.17	0.0649	0.517	1.46	1.51	1.24	2.48 (inactive)	0.397	0.113
CCCN1C(=O)[C@@]2(c3ccc([N+](=O)[O-])cc3)CC(=O)N(CC34CC5CC(CC(C5)C3)C4)[C@@H]2c2ccc(CO)cc21	0.402	-0.519	-0.165	-0.046	-0.421	0.0413	-0.58	0.244 (inactive)	-0.103	-0.213
CC(C)C[C@@H]1NC(=O)[C@@H]2C[C@H](C(=O)NCCCCCCNC(=O)CS)[C@H](c3cccc(OCCO)c3)N2C1=O	-0.514	1.05	0.0379	0.968	1.34	1.21	1.39	0.509 (inactive)	0.756	-0.069
C=CC[C@]1(C(=O)NCC(O)CO)COC(c2ccc(OCCCO)cc2)=N1 (stereo not given in full)	1.3	1.29	0.0163	-0.0216	-0.888	0.0498	0.99	1.14 (inactive)	0.0371	-0.141
C=CCC(OC(C)=O)[C@@H]1[C@@H](N(Cc2cccc3ccccc23)C(=O)Cc2ccc(OC)cc2)c2cc(OCCCO)ccc2N1C(=O)Cc1ccc2ccccc2c1 (stereo not given in full)	-0.289	-0.176	-0.14	0.184	-0.529	0.906	-0.29	-1.77 (inactive)	0.165	-0.364
